Compound activity as filed in PubChem.
A selection: hits, their analogues and other compounds. The true share with any hit is near 11%.
HPGD inh: HPGD (human) dehydrogenase inhibition; P15428; purified HPGD, NADH fluorescence kinetic, PGE2 substrate; Potency, µM, hits mostly inhibitors; actives 4.3% (n = 150,000)
Target sequence (P15428 whole entry, looked up): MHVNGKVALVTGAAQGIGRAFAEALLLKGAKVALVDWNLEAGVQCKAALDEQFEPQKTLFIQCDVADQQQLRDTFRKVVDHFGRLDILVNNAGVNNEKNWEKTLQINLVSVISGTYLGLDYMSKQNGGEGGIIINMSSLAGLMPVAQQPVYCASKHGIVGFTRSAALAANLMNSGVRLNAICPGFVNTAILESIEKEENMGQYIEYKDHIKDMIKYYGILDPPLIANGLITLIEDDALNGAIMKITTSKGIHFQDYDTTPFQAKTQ
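NADH formation kinetics: reaction with 30 uM PGE2 and 1 mM NAD+ (final), 20 nM enzyme, Tris-HCl pH 8 with Tween 20, after 15 min compound preincubation at room temperature. Fluorescence change, last versus first of five reads.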
ALDH1A1 block: blocks purified human ALDH1A1 activity | Potency, µM (series often up to 75.3 µM), hits mostly inhibitors | actives 7.3% (n = 220,000) | P00352 | AID 1030 | Purified ALDH1A1, NADH fluorescence, propionaldehyde substrate
PNC inhibitor: inhibitors of perinucleolar compartment assembly; PC3M PTB-GFP, PNC prevalence imaging, 16 h; active compounds read low; activity change (PNC), negative = inhibition, % at 10 µM; actives 3.1% (n = 140,000);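 active means readout at or below -70, meaning at least 70% loss of cells showing the perinucleolar compartment, a nuclear body marking cancer cells; inconclusive means readout between -30 and a set limit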
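Read-out is percentage of cells bearing a perinucleolar compartment, from automated 20x imaging of fixed, Hoechst-stained PC3M PTB-GFP cells. Cells were seeded 4 h, then exposed 16 h to compound (23 nl of library stock) in duplicate plates.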
A number is an active result; 0 = inactive; ? = inconclusive; - = not tested or not shown; [ ] = remark or other dose. Unless noted, the call rests on the fitted dose curve; in most records, active means well fitted inhibition curve with a large enough effect (not every such curve was filed as active); inconclusive means small, poorly fitted or top-dose-only effect, or another doubt; inactive means no such curve, though single readings can be large or run the other way.

SMILES | HPGD inh | ALDH1A1 block | PNC inhibitor
CCc1nnc(NS(=O)(=O)c2ccc(N=Cc3c(C)[nH]n(-c4ccc(C)c(C)c4)c3=O)cc2)s1 | 16µM | 11µM | ?
COc1ccc2c(c1)C1CC(C)(NC(=O)C1S(=O)(=O)c1ccc(F)cc1)O2 (configuration not stated) | - | 0 | 0
C=C1c2ccccc2O[C@H](C(=O)OCC)C1OC (mixture of isomers) | 0 | 32µM | -
COc1cc2c(cc1OC)C(c1ccc(N(C)C)cc1)CC(=O)N2 (configuration not stated) | 0 | 8.91µM | 0
CNC(=O)CCc1nc(-c2ccc(C(C)(C)C)cc2)no1 | 0 | 0 | 0
CN(c1ccccc1C(=O)N1CCN(Cc2ccc3c(c2)OCO3)CC1)S(C)(=O)=O | - | 0 | -
O=C(NNC1CC(=O)N(c2cccc(Cl)c2)C1=O)c1cccs1 (configuration not stated) | 0 | ? | 0
O=C(c1cnccn1)N1CCC2(CC1)CN(c1ccccn1)C2 | 0 | ? | -
NCCCC(N)CC(=O)NCC1NC(=O)C(CO)NC(=O)C(N)CNC(=O)C(C2CCN=C(N)N2)NC(=O)/C(=C\NC(N)=O)NC1=O (configuration not stated) | 0 | 0 | -
O=C(CCC1CCCC1)NCc1cccs1 | 0 | 0 | 0
COCCn1c(SCC(=O)N2CCCCC2)nc2cccnc21 | 0 | 0 | -83
N#CC1=C2SCC(O)(c3ccccc3)N2C(=O)CC1c1ccccc1F (configuration not stated) | 0 | ? | 0
CCOc1ccccc1Nc1nnc(SCC(=O)Nc2cccc(S(=O)(=O)NC3=NCCCCC3)c2)s1 | 0 | ? | 0
COc1ccccc1CN1C(=O)CN(C2CCCCCC2)C(=O)C1c1ccc(F)cc1 (configuration not stated) | 0 | ? | ?
Cc1cc(C)nc(N2CCCC(C(=O)Nc3ccc4nc(C)c(C)nc4c3)C2)n1 (configuration not stated) | 0 | 16µM | 0
CC(=O)N1C2(C=CC1(C)C(=O)NCCN1CCOCC1)CCCCC2 (configuration not stated) | 0 | 0 | -
Cc1ccc(N2C(=O)C(CC(=O)Nc3cccc(F)c3)N(C3CC3)C2=O)cc1 (configuration not stated) | - | 20µM | -
N#Cc1ccc2c(c1)N(CCCN1CCC(O)CC1)c1ccccc1S2 | 0 | 0 | -
O=C(Nc1cccc(F)c1)N1CC2(CCN(C(=O)c3cccc(F)c3)CC2)C1 | 0 | 0 | -
Cc1cccc(C)c1OCc1nnc(SCC(=O)Nc2ccccc2F)o1 | 0 | ? | 0
N#C/C(=C\c1cccc(Cl)c1)C(=O)c1ccccc1 | - | 0.71µM | -
O=C(COC(=O)C1(c2cccc(F)c2)CCCC1)NCc1ccc2c(c1)OCO2 | 0 | 0 | ?
Cc1ccc(C(=O)N2CC(C(=O)O)C2)cc1 | - | 0 | -
CCOC(=O)C1=C(C)NC(=S)NC1c1ccsc1 (configuration not stated) | - | 7.1µM | -
Cc1c(C(=O)N2CCC(Cc3ccccc3)CC2)cccc1[N+](=O)[O-] | - | 0 | -
SMILES | HPGD inh | ALDH1A1 block | PNC inhibitor
O=C(CCC1CCCCC1=O)c1ccccc1 (configuration not stated) | 0 | 0 | ?
Cc1ccc(NC(=O)C2CC2C)c(Cl)c1 (configuration not stated) | - | 0 | -
COCc1cc(C)nc(SCC[N+](C)(C)CC(=O)c2ccc(Br)cc2)c1C#N | - | 7.9µM | -
O=S(=O)(NCC(c1ccco1)N1CCOCC1)c1ccc(Cl)cc1 (configuration not stated) | 0 | 0 | 0
CCCCC(CCC(=O)Nc1cc([N+](=O)[O-])ccc1O)C(=O)O (configuration not stated) | - | 0 | -
CCC(C)(C)C(=O)Nc1cccc(Cl)c1C | - | 0 | -
CC(C)C(=O)Nc1ccc(NC(=O)c2ccco2)cn1 | - | 28µM | 0
COc1cccc2sc(N3CCN(c4nc5ccccc5s4)CC3)nc12 | - | 14.1µM | ?
O=C(Cc1ccccc1)N/N=C\c1ccc(Br)o1 | 0 | 0 | 0
O=C1CCCCC1Sc1nnc(-c2ccc3c(c2)OCO3)o1 (configuration not stated) | - | 0 | -
CCn1c(CSc2nc(C)cc(C)n2)nnc1SCC(=O)N1CCCc2ccccc21 | 0 | ? | 0
COC(=O)Cn1cc(/C=N/NC(=O)COc2cccc3cccnc23)c2ccccc21 | 0 | ? | 0
CCc1cc(C(=O)COc2ccc(F)cc2)c(O)cc1O | - | 0 | -
S=C(Nc1ccccc1)N1CCCCC1 | 0 | 0 | 0
CCN1C(=O)C(CC(=O)Nc2ccc(OC)cc2)N(CCN2CCOCC2)C1=S (configuration not stated) | - | 0 | -
Cc1ccc(NCc2nnc(SCC(=O)Nc3ccccc3)n2CC2CCCO2)c(C)c1 (configuration not stated) | 0 | 7.9µM | ?
COc1ccccc1OCC(=O)c1[nH]c(C)c(C(C)=O)c1C | 0 | 0 | 0
O=C(CN1CCN(c2ccc(F)cc2)CC1)c1ccc2c(c1)OCO2 | 0 | 8.91µM | ?
CCN(CC)CC(=O)Nc1ccc2c(c1)Nc1ccccc1CC2 | 0 | 20µM | ?
O=C(Cn1ncc(Cl)c(Cl)c1=O)c1ccc(Cl)cc1 | 0 | 8.91µM | 0
CCCC(C)C(=O)Nc1ccc(S(N)(=O)=O)cc1 (configuration not stated) | - | 0 | -
CCc1nc2oc3cc(OC)ccc3c(=O)c2c(=O)n1-c1ccccc1 | 0 | 0 | 0
Cc1ccc(CNC(=O)CCC2CCCN(C(=O)c3ccc4c(c3)OCO4)C2)o1 (configuration not stated) | - | 16µM | -
CCOC(=O)c1sc(NC(C)=O)c(C(=O)OCC)c1C | 0 | ? | 0
Cc1noc(C)c1S(=O)(=O)N1CCc2nc(COc3ccccc3)c3c(c2C1)CO[C@@H](C)C3 | 0 | 0[13.5 µM] | -
SMILES | HPGD inh | ALDH1A1 block | PNC inhibitor
OCCNc1nc(C2CC2)nc2c1nnn2Cc1ccccc1Cl | 0 | ? | ?
CCN1C(=O)C(CC(=O)Nc2ccc(F)cc2)N(CCc2ccc(OC)cc2)C1=S (configuration not stated) | - | 10µM | -
O=C(NC(=S)Nc1ccc(Cc2ccncc2)cc1)c1ccccc1 | ? | 18µM | 0
CCCCN(CCCNC(=O)C1CCN(S(=O)(=O)N2CCOCC2)CC1)Cc1ccccc1 | - | 0 | 0
CCCOC(=O)C1=C(C)NC2=C(C(=O)CCC2)C1c1ccc(N(C)C)cc1 (configuration not stated) | 0 | ? | 0
N#CC1=C(N)SC(N)=C(C#N)C1c1ccoc1 | 28µM | 20µM | ?
CC(C)(C)OC(=O)N1CCC[C@H]1c1nnc(SCc2ccc(Cl)cc2Cl)o1 | 0 | 0 | 0
COC(=O)c1cc(=O)n2c(-c3ccc(OC)cc3)csc2n1 | 0 | 5µM | 0
CCCCn1c(SCC(=O)c2ccc(O)c(O)c2)nc2ccsc2c1=O | 0 | ? | 0
Cc1ccc(NC2=CC(=O)C(=O)c3ccccc32)cc1 | 20µM | ? | 0
Cn1c2ccccc2c2nnc(SCc3nnc(-c4ccccc4)o3)nc21 | - | 0 | -
